In PubChem BioAssay:
Calls of active or inactive are those of the source. Unless noted, how the calls were made is not given here.

Assays:
[1] = A549 cell viability effects, profiling panel, calcein-AM fluorescence, 48 h, basal (AID 1162); conditions: higher = more signal; further: test concentration not given here
[2] = adipocyte viability effects, profiling panel, cell-based, 3T3-L1 adipocytes, calcein-AM fluorescence, 48 h, basal (AID 1163); conditions: 3T3-L1 adipocytes viability, higher = more signal; further: test concentration not given here
[3] = HepG2 cell viability effects, profiling panel, calcein-AM fluorescence, 48 h, basal (AID 1164); conditions: higher = more signal; further: test concentration not given here
[4] = MM1S cell viability effects, profiling panel, calcein-AM fluorescence, 48 h, basal (AID 1165); conditions: higher = more signal;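 further: viability of MM1S multiple myeloma cells under basal unstimulated conditions; test concentration not given here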
[5] = basal RPMI8226 viability, no added stimulus, profiling panel, cell-based, calcein-AM fluorescence, 48 h, PK04 Diversity Set (AID 1166); conditions: RPMI8226 myeloma viability, higher = more signal;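 further: cells grown under basal conditions without added stimulus; test concentration not given here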
[6] = basal HepG2 mitochondrial membrane potential changes, profiling panel, cell-based, JC-1 fluorescence, 24 h, 100 nL compound (AID 1167); conditions: higher = more signal; further: test concentration not given here
[7] = basal 3T3-L1 adipocyte mitochondrial potential changes, profiling panel, cell-based, JC-1 fluorescence, 3T3-L1 adipocytes, 24 h, 100 nL compound (AID 1168); conditions: JC-1 mitochondrial fluorescence, higher = more signal, called active from +8 up or from −8 down; further: test concentration not given here
[8] = basal RPMI8226 mitochondrial membrane potential changes, profiling panel, cell-based, JC-1 fluorescence, 24 h, 100 nL compound (AID 1169); conditions: RPMI8226 myeloma, JC-1 mitochondrial potential fluorescence, higher = more signal; further: test concentration not given here
[9] = basal MM1S mitochondrial membrane potential changes, profiling panel, cell-based, JC-1 fluorescence, 24 h, 100 nL compound (AID 1170); conditions: higher = more signal; further: test concentration not given here
[10] = A549 lung cancer cell viability effects, profiling panel, resazurin fluorescence, 24 h, PK04 Diversity Set (AID 1171); conditions: higher = more signal, called active from +8 up or from −8 down; further: test concentration not given here
[11] = HepG2 liver cancer cell viability effects, profiling panel, resazurin fluorescence, 24 h, PK04 Diversity Set (AID 1172); conditions: higher = more signal; further: test concentration not given here
[12] = basal S. cerevisiae growth modulation, no modifier, primary screen, OD600, strain BY4716, 24 h, basal condition (AID 1173); conditions: OD600, 24 h, higher = more signal, called active from +8 up or from −8 down
[13] = MM1S myeloma cell viability, profiling panel, resazurin fluorescence, basal, 24 h, PK04 Diversity Set (AID 1174); conditions: higher = more signal, called active from +8 up or from −8 down;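 further: MM1S multiple myeloma cell line; test concentration not given here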
[14] = biological target: Dihydroorotate dehydrogenase (quinone), mitochondrial (Plasmodium falciparum (isolate 3D7)) (UniProt Q08210); assay: PfDHODH enzyme inhibitors, primary screen, biochemical, C-terminal His tag, absorbance 600 nm (AID 1175); conditions: DCIP absorbance 600 nm, higher = more signal, called active from +8 up or from −8 down;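 further: recombinant parasite enzyme with a five histidine tag at its C terminus; test concentration not given here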
[15] = P. aeruginosa biofilm formation inhibitors, primary screen, strain PAO1, LB-PBS medium, absorbance 600 nm (AID 1176); further: test concentration not given here; conditions: P. aeruginosa PAO1 growth/biofilm, A600, 12 h; higher = more signal
[16] = S. cerevisiae RM11-1a growth modifiers, primary screen, strain RM11-1a, OD600, basal, 24 h (AID 1177); conditions: OD600, 24 h, higher = more signal, called active from +8 up or from −8 down;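 further: cultures grown under basal conditions with no added stressor; test concentration not given here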
[17] = E. coli acrAB mutant growth effects, primary screen, E. coli filamentation inducers, strain DRC39, OD650, 24 h (AID 1178); conditions: higher = more signal, called active from +8 up or from −8 down;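 further: growth measured as culture turbidity by optical density at 650 nm; test concentration not given here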
[18] = E. coli acrAB mutant growth effects, primary screen, E. coli filamentation inducers, strain DRC39, OD650, 48 h (AID 1179);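 further: screen aims at cell division blockers that make cells filament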; conditions: E. coli DRC39 delta-acrAB growth, higher = more signal, called active from +8 up or from −8 down
[19] = RPMI8226 myeloma cell viability, profiling panel, resazurin fluorescence, basal, 24 h, PK04 Diversity Set (AID 1180); conditions: higher = more signal;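 further: RPMI8826 multiple myeloma cell line at 5000 cells per well; test concentration not given here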
[20] = biological target: E3 ubiquitin-protein ligase XIAP (Homo sapiens) (UniProt P98170); assay: XIAP binders, primary screen, biophysical, small-molecule microarray, fluorescence 635 nm (AID 1181); conditions: small-molecule microarray binding, higher = more signal;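 further: score merges 667 nm emission and signal to noise over triplicate slides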
E3 ubiquitin-protein ligase XIAP (Homo sapiens), sequence (P98170 whole entry, looked up): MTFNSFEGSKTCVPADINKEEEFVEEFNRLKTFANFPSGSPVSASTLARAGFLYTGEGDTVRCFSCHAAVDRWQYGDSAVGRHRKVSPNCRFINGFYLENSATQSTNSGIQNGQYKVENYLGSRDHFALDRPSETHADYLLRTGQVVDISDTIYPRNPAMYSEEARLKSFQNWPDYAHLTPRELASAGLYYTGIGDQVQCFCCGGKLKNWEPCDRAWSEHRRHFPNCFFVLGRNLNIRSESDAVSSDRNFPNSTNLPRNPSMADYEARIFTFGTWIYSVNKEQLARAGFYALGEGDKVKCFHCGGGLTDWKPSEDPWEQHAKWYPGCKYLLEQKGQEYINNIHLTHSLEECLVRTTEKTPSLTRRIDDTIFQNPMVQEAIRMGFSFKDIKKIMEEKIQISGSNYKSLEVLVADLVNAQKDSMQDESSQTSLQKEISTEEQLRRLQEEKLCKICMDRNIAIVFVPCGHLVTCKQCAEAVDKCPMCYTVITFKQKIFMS

Dihydroorotate dehydrogenase (quinone), mitochondrial (Plasmodium falciparum (isolate 3D7)), sequence (Q08210 whole entry, looked up): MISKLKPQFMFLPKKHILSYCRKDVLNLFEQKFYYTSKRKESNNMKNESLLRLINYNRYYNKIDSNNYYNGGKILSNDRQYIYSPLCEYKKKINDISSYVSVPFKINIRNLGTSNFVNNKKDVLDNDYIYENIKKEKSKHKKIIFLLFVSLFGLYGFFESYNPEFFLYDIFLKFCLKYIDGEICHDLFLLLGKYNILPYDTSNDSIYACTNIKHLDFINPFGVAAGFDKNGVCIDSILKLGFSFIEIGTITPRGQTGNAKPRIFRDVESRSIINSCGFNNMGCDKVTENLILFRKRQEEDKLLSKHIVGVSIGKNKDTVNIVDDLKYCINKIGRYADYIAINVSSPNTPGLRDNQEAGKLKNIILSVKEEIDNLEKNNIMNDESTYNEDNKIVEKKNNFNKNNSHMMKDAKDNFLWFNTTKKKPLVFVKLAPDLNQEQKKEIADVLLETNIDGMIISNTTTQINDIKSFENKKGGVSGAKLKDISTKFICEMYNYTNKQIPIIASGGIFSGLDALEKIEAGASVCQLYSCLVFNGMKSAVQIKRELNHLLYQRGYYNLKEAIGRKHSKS

Structure (SMILES)	z-score [1]	z-score [2]	z-score [3]	z-score [4]	z-score [5]	z-score [6]	z-score [7]	z-score [8]	z-score [9]	z-score [10]	z-score [11]	z-score [12]	z-score [13]	composite z-score [14]	z-score [15]	z-score [16]	z-score [17]	z-score [18]	z-score [19]	composite z-score [20]
O=C1NC(=O)C2C1C=CC(C(O)C=Cc1ccc([N+](=O)[O-])cc1)N2Nc1ccc(Cl)cc1Cl (stereo not given)	-0.352	-0.122	-0.3	-1.47	-1.4	-0.5	-0.726 (inactive)	-1.02	-0.873	-0.428 (inactive)	-1.22	-6.66 (inactive)	-1.19 (inactive)	0.139 (inactive)	0.807 (inactive)	0.379 (inactive)	0.178 (inactive)	-1.04 (inactive)	-0.615	-0.197
COc1ccc(NC(=O)O[C@H]2[C@H](OC(=O)c3cc4ccccc4[nH]3)[C@@H](OC(=O)c3cc4ccccc4[nH]3)[C@@H](OC)O[C@@H]2CO)cc1	0.349	0.203	0.825	-0.699	0.422	0.923	1.93 (inactive)	0.168	-0.117	-1.92 (inactive)	-1.08	-0.302 (inactive)	-1.68 (inactive)	-0.558 (inactive)	0.305 (inactive)	-0.575 (inactive)	1.13 (inactive)	1.53 (inactive)	-1.69	0.103
C#CCNCc1ccccc1	-0.29	-0.0255	0.331	0.612	-0.523	-0.221	-0.815 (inactive)	-0.804	-0.00594	0.0196 (inactive)	-0.0158	-1.11 (inactive)	0.642 (inactive)	-0.631 (inactive)	-0.677 (inactive)	-0.389 (inactive)	-0.758 (inactive)	-0.624 (inactive)	0.353	-0.0848
[N-]=[N+]=Nc1ccccc1C[C@@]1(C(=O)N2CCCCC2)N=C(c2ccc(OCCCO)cc2)O[C@@H]1c1ccccc1	0.93	0.699	1.02	-2.38	-4.45	0.819	0.883 (inactive)	-1.19	0.992	1.41 (inactive)	1.9	-2.84 (inactive)	-0.351 (inactive)	0.496 (inactive)	3.16 (inactive)	0.076 (inactive)	1.38 (inactive)	0.887 (inactive)	-0.0538	-0.236
COc1ccc(C(O)C2C=CC3C(=O)N(C)C(=O)C3N2N(c2ccccc2)c2ccccc2)c2ccccc12 (stereo not given)	-0.303	-1.6	0.943	0.149	0.2	-0.979	-0.14 (inactive)	0.545	-0.67	-0.738 (inactive)	-1	0.618 (inactive)	-1.57 (inactive)	0.231 (inactive)	0.447 (inactive)	0.588 (inactive)	-0.546 (inactive)	-0.225 (inactive)	-1.14	0.239
CN(C)CCCC[C@@H]1NC(=O)[C@H]2C[C@@H](C(=O)NCCCCCN)[C@@H](c3cccc(OCCO)c3)N2C1=O	0.227	0.167	-0.42	-1.44	0.537	1.28	1.18 (inactive)	0.51	1.26	0.123 (inactive)	0.306	-0.7 (inactive)	0.606 (inactive)	-0.997 (inactive)	0.118 (inactive)	-0.629 (inactive)	0.139 (inactive)	-0.386 (inactive)	0.932	0.0101
COC(=O)c1c2oc(c1C(=O)OC)C(=O)N[C@@H](C(C)C)Cn1cc(nn1)C1(CCCCC1)NC(=O)N[C@H](CO)CC2	1.31	-0.32	0.0744	-0.11	0.823	1.62	0.024 (inactive)	-0.159	0.3	1.15 (inactive)	1.61	-1.04 (inactive)	1.31 (inactive)	0.0825 (inactive)	0.985 (inactive)	-0.719 (inactive)	0.925 (inactive)	1.11 (inactive)	1.07	0.098
COc1ccc([Si](C)(C)[C@@H]2[C@@H](CC(=O)N3Cc4ccccc4C[C@H]3CO)O[C@]3(C(=O)N(Cc4cccc(N5CCC5=O)c4)c4ccccc43)[C@H]2C)cc1	-0.598	0.832	-0.16	-2.1	-2.55	-0.372	1.33 (inactive)	-0.755	-1.16	-1.38 (inactive)	-0.0715	0.984 (inactive)	-0.922 (inactive)	-3.46 (inactive)	2.04 (inactive)	1.38 (inactive)	0.249 (inactive)	-0.0051 (inactive)	-0.828	0.0819
COc1ccc([Si](C)(C)[C@H]2[C@H](CCO)O[C@@]3(C(=O)N(Cc4ccccc4)c4ccc(N5CCCCC5=O)cc43)[C@@H]2C)cc1	-0.0531	-0.627	-3.62	-2.03	-4.53	2	0.355 (inactive)	-0.781	0.363	-2.68 (inactive)	-1.91	0.234 (inactive)	-2.66 (inactive)	-2.81 (inactive)	1.51 (inactive)	3.14 (inactive)	0.663 (inactive)	0.45 (inactive)	-3.46	-0.0025
